Source: PubChem BioAssay AID2685 (National Center for Advancing Translational Sciences (NCATS), 2010)
In all, about 320,000 compounds went through this assay and about 2,100 (0.66%) were called active. About 53% were inconclusive and are not listed. The call rests on the fitted dose curve; in most records, active means well fitted inhibition curve with a large enough effect in the signal ratio, with a control signal flat (not every such curve was filed as active); inconclusive means small, poorly fitted or top-dose-only effect, or effect the other way, or a change in a side signal; inactive means flat fitted curve, though single readings scatter; the % refers to the signal ratio. This excerpt belongs to a sample that is enriched for actives.

assay: qHTS Assay for Lipid Storage Modulators in Drosophila S3 Cells; settings: BODIPY lipid droplet fluorescence, 18-24 h, cells fed with added oleic acid; cell number change: measured here: cell count max response; series mostly up to 46.1 µM;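 on cell number change: cells counted by Cell Tracker Red CMTPX staining in the red channel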
Outline: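 Drosophila S3 cells loaded with oleic acid (400 uM, as added) and compounds at several concentrations; lipid droplets imaged by 488-nm laser-scanning cytometry, 500–530 nm intensity and object ratio to cell channel. Percent activity normalized to 20 uM Triacsin C.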
Potency means the concentration at half of the fitted maximal effect.

Row | SMILES | Potency | cell number change
1 | CC1(C)CC(=O)N(c2ccccc2)C1(C)O (stereo not drawn) | 0.164 µM (active) | 6.8%
2 | CC(C)N1C(=O)N(c2ccccc2)C(C)(O)CC1(C)C (stereo not drawn) | inactive | –
3 | CC(C)(C)c1[nH]ncc1[N+](=O)[O-] | inactive | -8.1%
4 | COC(=O)c1cccc(NC(=O)CN2CCN(c3ccc(OC)cc3)CC2)c1 | inactive | 6.81%
5 | CN1CCN(c2ccccc2NC(=O)c2ccc(-c3ccc(Cl)c(Cl)c3)o2)CC1 | inactive | –
6 | COc1cc(NC(=S)NCc2cccnc2)cc(OC)c1 | 5.8 µM (active) | -12.6%
7 | COc1cc(CO)c(Br)cc1OCC(=O)Nc1ccccc1C | inactive | -15.6%
8 | Cc1ccccc1NC(=S)C1=C(O)c2sccc2N(C)S1(=O)=O | inactive | –
9 | CCOC(=O)C1=C(CN2CCN(C(=O)c3ccco3)CC2)NC(=O)NC1c1ccc(F)cc1 (stereo not drawn) | inactive | -24.3%
10 | Cc1ccc(NC(=O)CS(=O)CC(=O)Nc2ccccc2-c2ccc(C)o2)cc1 (stereo not drawn) | inactive | 17.8%
11 | Cc1cc(-n2cnnn2)cc(C)c1S(=O)(=O)NCCOc1ccccc1 | inactive | -19.8%
12 | COc1ccccc1NNC(=O)c1cc(C(C)(C)C)nn1Cc1ccccc1 | inactive | 13.3%
13 | NS(=O)(=O)c1ccc(CNC(=O)CSc2nc3ccc(Cl)cc3[nH]2)cc1 | inactive | -16.1%
14 | Cc1ccc(C(=O)NNc2ncnc3c2cnn3C)cc1 | inactive | -1.39%
15 | CN(C)c1ccc(/C=N/NC(=O)c2ccnn2C)cc1 | inactive | -10.8%
16 | CCOC(=O)c1cccc(NC(=O)C(NS(=O)(=O)c2ccc3c(c2)CCN3C(C)=O)C(C)C)c1 (stereo not drawn) | inactive | 9.06%
17 | COc1cccc(NS(=O)(=O)c2ccc3c(c2)CCN3C(C)=O)c1 | 1.64 µM (active) | -8.33%
18 | CN(C(=O)C1CCOC1)c1nnc(-c2ccncc2)s1 (stereo not drawn) | inactive | –
19 | O=C(NC12CC3CC(CC(C3)C1)C2)c1cnccn1 | inactive | 3.24%

Row | SMILES | Potency | cell number change
20 | O=C1Nc2ccccc2C1(O)Cc1ccncc1 (stereo not drawn) | 13 µM (active) | 1.32%
21 | CCN(c1ccccc1)S(=O)(=O)c1cc(NC(=O)COC(=O)C2CC2)ccc1Cl | inactive | 6.19%
22 | NC(=O)CCC(=O)N1CCCC(C(=O)c2ccc3c4c(cccc24)CC3)C1 (stereo not drawn) | inactive | 12.7%
23 | O=C(CN1C(=O)NC2(CCCC2)C1=O)OCCOc1ccc(Cl)cc1Cl | inactive | –
24 | O=C(Nc1ccc(Cl)c(S(=O)(=O)N2CCOCC2)c1)c1ccc2c(c1)OCCO2 | inactive | 19.2%
25 | O=C(c1cccc(C(=O)N2CCN(c3ccccc3)CC2)c1)N1CCN(c2ccccc2)CC1 | inactive | -3.1%
26 | O=C(Nc1cccc(F)c1)NC1CCCCC1 | inactive | -7.64%
27 | Nc1ccc(-c2nnc(-c3ccccc3)o2)cc1 | 18.4 µM (active) | –
28 | O=C(COC(=O)CCOc1ccccc1)NCCC1=CCCCC1 | inactive | 10.9%
29 | CCOc1ccc(N=NC2C(=O)N(C(N)=S)N=C2C)cc1 (stereo not drawn) | 2.31 µM (active) | -27.4%
30 | Cn1c(C(=O)NCc2ccccc2)cc2oc3ccccc3c21 | inactive | 12.4%
31 | O=C(COc1ccc(Br)cc1)N1CCNC1=O | inactive | -1.77%
32 | Cc1c2ccccc2nc2c(F)c(NCCO)c(F)c(F)c12 | inactive | -2.87%
33 | Cc1c(C)n(C)c2ccc(C(=O)NCCCN3CCN(c4ccc(F)cc4)CC3)cc12 | inactive | 4.18%
34 | O=C(Nc1ccc(Cl)cc1)NN1CC(=O)N(c2cccc(C(F)(F)F)c2)CC1=O | inactive | -8.1%
35 | Cc1ccc(C)c(NC(=O)CN(C)C(=O)c2sccc2C)c1 | 4.61 µM (active) | –
36 | CC1(C)CC2CC(C)(CN2C(=O)c2cccs2)C1 (stereo not drawn) | inactive | -7.87%
37 | Cc1cc([N+](=O)[O-])ccc1NCc1ccccc1[N+](=O)[O-] | inactive | 7.15%
38 | CN(C)N=C1c2cc(S(=O)(=O)N(C)C)ccc2-c2ccc(S(=O)(=O)N(C)C)cc21 | inactive | -8.49%

Row | SMILES | Potency | cell number change
39 | CC(C)C1Oc2ccccc2N(CC(=O)N(Cc2ccncc2)Cc2ccco2)C1=O (stereo not drawn) | inactive | -0.805%
40 | CCc1ccc(Nc2cnn(C34CC5CC(CC(CC(=O)O)(C5)C3)C4)c(=O)c2Cl)cc1 | inactive | 8.4%
41 | C#CCOCCOCCOCCNc1nc(N2CCN(C(=O)[C@H](CCC(=O)O)n3cc(C(N)[C@H](C)CC)nn3)CC2)nc(N2CCN(C(=O)[C@H](CCC(=O)O)n3cc(C(N)[C@H](C)CC)nn3)CC2)n1 (stereo partly drawn) | inactive | -3.88%
42 | CCOC(=O)C(C)(C)N(Cc1ccc(C)cc1)S(=O)(=O)c1ccc(Cl)c([N+](=O)[O-])c1 | inactive | -25.3%
43 | O=C(CCN1C(=O)/C(=C/c2cccs2)SC1=S)Nc1ccccc1O | 3.66 µM (active) | 13.5%
44 | O=C(CN1C(=O)NC2(CCCC2)C1=O)Nc1ccccc1F | inactive | -18%
45 | O=C(c1cc2n(n1)C(C(F)(F)F)CC(c1ccc(Cl)cc1)N2)N1CCCC1 (stereo not drawn) | inactive | –
46 | CC(C)n1nc(C(=O)Nc2cccc(S(=O)(=O)NCc3ccco3)c2)c2ccccc2c1=O | inactive | -6.04%
47 | O=c1[nH]c2ccccc2nc1/C=C/c1ccc(F)cc1 | 9.2 µM (active) | 28.9%
48 | COc1ccc(C2CC3(CC(C)(C)NC(SC)=N3)Oc3cc(O)cc(C)c32)cc1 (stereo not drawn) | 23.1 µM (active) | 26.2%
49 | COc1ccc(OC)c(/C=C/C(=O)NCCc2nc3ccccc3[nH]2)c1 | inactive | -6.41%
50 | Cc1cccc(-n2ncc3c(NCc4cccnc4)ncnc32)c1 | inactive | -21%
51 | CN(C)C(=O)N1CCN(C(=O)N2CCOCC2)CC1 | inactive | 3.54%
52 | Oc1ccccc1N1CCN(c2ncnc3scc(-c4ccccc4)c23)CC1 | 0.92 µM (active) | -12.6%
53 | CCOC(=O)C(C(=O)OCC)N(C#N)c1nc(N(C)C)nc(N(C)C)n1 | inactive | 12.4%
54 | Cc1csc(NC(=O)CCS(=O)(=O)c2ccc(Br)cc2)n1 | inactive | –
55 | CC12CCC(C(=O)NCc3ccccc3)(OC1=O)C2(C)C (stereo not drawn) | inactive | -20.7%
56 | O=C(NC(Cc1ccccc1)C(=O)O)/C(=C/c1ccc(Cl)cc1)NC(=O)c1ccccc1 (stereo not drawn) | inactive | 1.96%
